Test results taken from PMC4336329 (PLoS ONE, 2015).
The whole screen tested about 310,000 compounds, of which about 14,000 (4.5%) showed an effect of 50% or more. Effects have a minus sign here. Only a selection was taken, and strong results are over-represented in it overall.

The compounds below were run against human ether-à-go-go-related gene (hERG) potassium channel (human, UniProt Q12809) (assay: primary screen, population patch clamp on CHO cells stably expressing hERG; higher = less effect of the substance).
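Further: peak tail current of the secondary pulse compared with the same well before compound.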

Chain of human ether-à-go-go-related gene (hERG) potassium channel (Q12809 whole entry, looked up): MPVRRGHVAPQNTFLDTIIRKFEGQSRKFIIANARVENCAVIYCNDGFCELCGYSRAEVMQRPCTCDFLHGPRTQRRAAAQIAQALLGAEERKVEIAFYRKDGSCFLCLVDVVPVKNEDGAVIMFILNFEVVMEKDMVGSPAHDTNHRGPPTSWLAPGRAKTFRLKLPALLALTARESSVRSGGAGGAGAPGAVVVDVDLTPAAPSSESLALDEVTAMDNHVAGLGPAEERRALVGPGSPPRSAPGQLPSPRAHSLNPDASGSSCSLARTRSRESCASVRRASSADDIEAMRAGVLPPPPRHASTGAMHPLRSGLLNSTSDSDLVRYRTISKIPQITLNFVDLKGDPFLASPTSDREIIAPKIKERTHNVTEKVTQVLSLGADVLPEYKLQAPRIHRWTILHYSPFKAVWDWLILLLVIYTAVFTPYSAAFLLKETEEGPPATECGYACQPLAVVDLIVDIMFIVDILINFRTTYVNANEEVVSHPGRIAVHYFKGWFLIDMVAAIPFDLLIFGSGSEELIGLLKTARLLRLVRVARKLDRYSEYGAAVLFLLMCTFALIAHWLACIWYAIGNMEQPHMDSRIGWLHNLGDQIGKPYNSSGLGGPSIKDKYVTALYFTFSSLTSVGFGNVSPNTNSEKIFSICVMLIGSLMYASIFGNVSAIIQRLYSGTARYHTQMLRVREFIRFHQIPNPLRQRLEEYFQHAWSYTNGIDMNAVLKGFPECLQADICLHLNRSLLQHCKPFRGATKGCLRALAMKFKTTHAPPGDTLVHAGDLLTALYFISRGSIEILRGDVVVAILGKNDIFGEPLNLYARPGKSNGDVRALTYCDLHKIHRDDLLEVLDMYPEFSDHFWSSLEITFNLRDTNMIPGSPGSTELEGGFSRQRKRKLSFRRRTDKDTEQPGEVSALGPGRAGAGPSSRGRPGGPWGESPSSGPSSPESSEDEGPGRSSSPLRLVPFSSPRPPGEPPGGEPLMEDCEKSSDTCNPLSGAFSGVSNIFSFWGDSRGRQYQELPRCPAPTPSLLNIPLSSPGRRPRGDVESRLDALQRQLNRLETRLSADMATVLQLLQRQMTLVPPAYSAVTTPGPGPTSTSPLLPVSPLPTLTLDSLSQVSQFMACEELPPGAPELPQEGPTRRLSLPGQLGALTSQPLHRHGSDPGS

In order of falling “hERG current change (%, negative = inhibition) at 10uM” value:
1. c1ccc(N2CCN(Cc3cnc(N4CCOCC4)s3)CC2)cc1  29.4%
2. CNc1ccc(Cl)cc1C(N)=O  26.1%
3. O=C(NCc1ccccc1)C1CCCN(S(=O)(=O)c2ccc(Br)cc2)C1 (stereo not drawn)  23.4%
4. COC(=O)c1c(NC(=O)c2ccco2)sc(C)c1C  18.1%
5. O=C(CNC(=O)Cc1ccc(Cl)cc1)NCC(=O)N1CCCCC1  17.9%
6. COc1cccc(CNC(=O)c2nnn(CC(=O)Nc3ccc(Br)cc3)c2N)c1  17.5%
7. Nc1nnc(SCC(=O)NC2CCCCCCC2)s1  16.9%
8. O=S1(=O)N=C(N(CCO)/N=C/c2ccc(Br)cc2)c2ccccc21  15%
9. O=c1oc2ccccc2cc1-c1cn2ccccc2n1  11.9%
10. COc1ccc2c(c1)OC[C@H]1[C@H]2N2C(=O)CN(Cc3ccco3)C(=O)[C@@]2(C)[C@H]1c1ccccc1  10.7%
11. O=C(NCCCn1ccnc1)C1CCCN(S(=O)(=O)c2ccc(F)cc2)C1 (stereo not drawn)  10.7%
12. COCCn1c(SCC(=O)Nc2ccc(OC)cc2OC)nc2ccccc2c1=O  10.5%
13. CC(=O)Nc1ccc(NC(=O)COC(=O)Cc2c[nH]c3ccccc23)cc1  10.2%
14. COc1ccc(CC(=O)N(C)CC(=O)Nc2ccccc2SC)cc1  8.56%
15. CCOC(=O)c1c(C)n(C)c2ccc(OCC(N)=O)cc12  7.9%
16. COc1ccc(S(=O)(=O)N2CCCC(C(=O)NCCCn3ccnc3)C2)cc1OC (stereo not drawn)  7.83%
17. O=C(Nc1cccc(C(=O)O)c1)/C(=C\c1ccccc1Cl)NC(=O)c1ccco1  6.89%
18. COc1ccc(Cl)cc1NS(=O)(=O)N1CCOCC1  6.86%
19. Cc1ccc(N(Cc2ccccc2)C(=O)c2cc(S(=O)(=O)N3CCOCC3)ccc2N2CCCC2)cc1  5.59%
20. COc1ccc(C2C(C(=O)c3cccs3)=C(O)C(=O)N2Cc2cccnc2)cc1OC (stereo not drawn)  5.03%
21. CCCN(CC1CC1)CC(O)c1ccccc1.O=C(O)C(=O)O (stereo not drawn)  4.51%
22. CC(Oc1cccc(Cl)c1)C(=O)Nc1nc(-c2ccccn2)cs1 (stereo not drawn)  4.19%
23. Cl.O=C(C1CCN(S(=O)(=O)c2cccs2)CC1)N1CCN(Cc2ccccc2)CC1  3.79%
24. COc1ccc(NC(=O)CCCNS(=O)(=O)c2cccs2)cc1  2.91%
25. COCCNC(=S)NC1CC2CCC(C1)N2Cc1ccccc1 (stereo not drawn)  2.78%
26. CN(CC(O)COc1ccccc1F)C1CCCCC1.Cl (stereo not drawn)  2.08%
27. COCCNC(=O)COc1ccccc1Cl  1.56%
28. Cn1c(=O)[nH]c(=O)c2c1nc(SCCC(=O)O)n2Cc1cccc(Br)c1  1.52%
29. COc1ccc(CC(=O)N(Cc2ccccc2)c2ccccc2)cc1S(=O)(=O)N1CCOCC1  1.07%
30. OCCC1CN(Cc2cnc(N3CCCC3)s2)CCN1Cc1ccccc1 (stereo not drawn)  -0.21%
31. CCCNC(=O)COC(=O)c1ccccc1OCc1ccc(Cl)cc1  -0.354%
32. COCCCNc1nc(-c2ccc(Cl)cc2)nc2ccccc12  -1.64%
33. Cl.O=C(CN1CCCCCC1)N1c2ccccc2Sc2ccc(C(F)(F)F)cc21  -1.87%
34. COc1ccccc1CNC(=O)COC(=O)c1nc(Cl)ccc1Cl  -2.78%
35. CC(C)NCC(O)COc1c(F)cc(Br)cc1F.Cl (stereo not drawn)  -4.33%
36. Clc1ncc(CN2CCN(Cc3ccccc3)CC2)s1  -4.52%
37. CC(Cc1ccccc1)NC(=O)c1cc([N+](=O)[O-])ccc1Cl (stereo not drawn)  -4.69%
38. CCCCN=C1NN=C(c2cccc([N+](=O)[O-])c2)CS1.Cl  -4.82%
39. Cc1cccc(N(Cc2ccccc2)C(=O)c2cc(S(=O)(=O)N3CCOCC3)ccc2F)c1  -5.69%
40. CC(Oc1ccc(Br)cc1)C(=O)Nc1nc(-c2ccccn2)cs1 (stereo not drawn)  -5.7%
41. O=C(CN1CCSCC1)N/N=C/c1ccc(F)cc1F  -6.43%
42. Cn1c(=O)c2cc(S(=O)(=O)NC(C(=O)Nc3cccc(F)c3)c3ccccc3)ccc2n(C)c1=O (stereo not drawn)  -7.01%
43. Cc1ccc(C(=O)COC(=O)c2nc3nccc(C)n3n2)c(C)c1  -7.14%
44. OCCC1CN(Cc2cnc(N3CCCC3)s2)CCN1C1CCCC1 (stereo not drawn)  -7.38%
45. CC(C)(C)NCC(O)COc1c(F)cc(Br)cc1F.Cl (stereo not drawn)  -7.38%
46. CCc1nnc(NC(=O)c2cc(C)oc2C)s1  -10%
47. Cc1ccc(N(Cc2ccccc2)C(=O)c2cc(S(=O)(=O)N3CCOCC3)ccc2F)cc1  -10.2%
48. COCCNc1cc(C)nc2ccccc12.Cl  -10.8%
49. CCn1c(SCC(=O)Nc2ccccc2OC)nc2ccccc2c1=O  -11.9%
50. Cc1cccc(N(Cc2ccccc2)C(=O)c2cc(S(=O)(=O)N3CCOCC3)ccc2Cl)c1  -13.3%
51. CCCc1cc2c(cc1NC(=O)c1ccc(C(C)(C)C)cc1)OCO2  -13.8%
52. Cc1csc(NC(=O)CSc2nnc3ncccn23)n1  -14.3%
53. Cc1ccccc1OCC(=O)N(Cc1nc(-c2ccccc2)no1)C(C)C  -15%
54. CC(C)NCC(O)c1ccc(C2CCCC2)cc1.O=C(O)/C=C\C(=O)O (stereo not drawn)  -15.5%
55. c1ccc2c(CSCCc3ccncc3)cccc2c1  -17.6%
56. Cc1cccc(N(Cc2ccccc2)C(=O)c2ccc(C)c(S(=O)(=O)N3CCOCC3)c2)c1  -17.6%
57. Cc1ccc(N(Cc2ccccc2)C(=O)c2ccc(C)c(S(=O)(=O)N3CCOCC3)c2)cc1  -18%
58. O=C(NCc1ccncc1)C1CCN(S(=O)(=O)c2cc(Cl)ccc2Cl)CC1  -18.9%
59. COc1ccc(NC(=O)c2cc(S(=O)(=O)NCC3COc4ccccc4O3)ccc2F)cc1 (stereo not drawn)  -19.1%
60. Cc1cccc(NC2=C(NC(=O)c3ccccc3)C(=O)c3ccccc3C2=O)c1  -19.4%
61. CC(C)N(Cc1nnc(-c2ccc(Cl)cc2)o1)C(=O)C1=COCCO1  -19.9%
62. CC(C)N(Cc1nnc(-c2ccccc2Br)o1)C(=O)c1cc(Cl)nc2ccccc12  -24.9%
63. COc1ccc(Cl)cc1S(=O)(=O)N1CCCC(C(=O)NCc2ccncc2)C1 (stereo not drawn)  -25.7%
64. CCc1ccc(NC(=O)c2cc(C(C)C)on2)cc1  -27.3%
65. Cl.OC(CNC1CCCC1)COc1c(F)cc(Br)cc1F (stereo not drawn)  -27.3%
66. COc1ccc(NC(=O)CSc2nc3ccccc3c(=O)n2CCCN2CCOCC2)c(OC)c1  -34.6%
67. COc1ccc(C(=O)N(Cc2ccccc2)c2cccc(C)c2)cc1S(=O)(=O)N1CCOCC1  -35.8%
68. COCCn1c(SCC(=O)Nc2ccccc2OC)nc2ccccc2c1=O  -40.1%
69. CC(C)N(Cc1nnc(-c2ccc(Cl)cc2)o1)C(=O)c1cc2ccccc2o1  -40.1%
70. COCCCNc1cc(C)nc2ccccc12.Cl  -40.3%
71. O=C(NCc1cccnc1)C1CCCN(S(=O)(=O)c2ccc(Br)cc2)C1 (stereo not drawn)  -41.6%
72. CCOC(=O)C1(Cc2ccccc2)CCN(Cc2cnc(N3CCOCC3)s2)CC1  -42.4%
73. Cc1cccc(N(Cc2ccccc2)C(=O)c2ccc(F)c(S(=O)(=O)N3CCOCC3)c2)c1  -50.5%
74. CN(C)c1ncc(CN2CCC(CO)(CCCc3ccccc3)CC2)s1  -51.3%
75. Cc1ccccc1OCC(=O)N(Cc1nnc(-c2ccc(Cl)cc2)o1)C(C)C  -53.5%
76. COc1cccc(CC2(CO)CCN(Cc3cnc(N4CCOCC4)s3)CC2)c1  -54.7%
77. CC1CCCC(C)N1CC(O)COc1c(F)cc(Br)cc1F.Cl (stereo not drawn)  -57.7%
78. OCC1(CCCc2ccccc2)CCN(Cc2cnc(N3CCOCC3)s2)CC1  -58.3%
79. COCCCNc1ccnc2c(Cl)cccc12  -58.5%
80. Cc1cc(C(=O)N(Cc2nnc(-c3ccc(Cl)cc3)o2)C(C)C)c2ccccc2n1  -58.5%
81. O=C(NCCCn1ccnc1)C1CCCN(S(=O)(=O)c2cc(Cl)ccc2Cl)C1 (stereo not drawn)  -60.3%
82. O=C(NCc1ccncc1)C1CCCN(S(=O)(=O)c2cc(Cl)ccc2Cl)C1 (stereo not drawn)  -61.2%
83. CCN(CC)CC(O)c1ccc(C2CCCC2)cc1.Cl (stereo not drawn)  -63%
84. COc1ccc(NC(=O)CSc2nc3ccccc3c(=O)n2CCCN2CCCCC2)c(OC)c1  -65.7%
85. CN(CC(O)COc1c(F)cc(Br)cc1F)C1CCCCC1.Cl (stereo not drawn)  -65.9%
86. COc1ccc(C(=O)N(Cc2ccccc2)c2ccc(C)cc2)cc1S(=O)(=O)N1CCOCC1  -67.7%
87. OCC1(CCc2ccccc2)CCN(Cc2cnc(N3CCCC3)s2)CC1  -70.3%
88. Cc1ccc(N(Cc2ccccc2)C(=O)c2ccc(Cl)c(S(=O)(=O)N3CCOCC3)c2)cc1  -70.3%
89. CC(Oc1ccc(F)cc1)C(=O)Nc1nc(-c2ccccn2)cs1 (stereo not drawn)  -76.3%
90. O=C(NCc1ccncc1)C1CCCN(S(=O)(=O)c2ccc(Br)cc2)C1 (stereo not drawn)  -77.5%
91. COc1ccc(NC(=O)CSc2nc3ccccc3c(=O)n2CCCN2CCC(C)CC2)c(OC)c1  -81.6%
92. COCCNc1ccnc2c(Cl)cccc12  -81.9%
93. Cc1ccc(N(Cc2ccccc2)C(=O)c2ccc(F)c(S(=O)(=O)N3CCOCC3)c2)cc1  -82.7%
